Test results published in PubChem BioAssay AID485344 (National Center for Advancing Translational Sciences (NCATS), 2010).
Several values for one entry are separate records, joined by “and”; a condition that tells them apart may be missing. Equal entries are not always repeated. Screen size: about 340,000 compounds; about 6,900 (2%) were called active. No stated cut-off is given here; in the data, active means inhibition above about 30%; inactive means below that, where a call was filed. This excerpt belongs to a sample that is enriched for actives. The source holds several records for some structures; these can differ, active in one and inactive in another.

target: D(2) dopamine receptor (Homo sapiens) (UniProt P14416); test: HTS Assay for Allosteric Antagonists of the Human D2 Dopamine Receptor: Primary Screen for Antagonists; conditions: HEK293 TREx D2 cells, calcium flux, dopamine EC80; at 10 µM; stronger effect = higher value; further: 0% is about no effect
Sequence (P14416 whole entry, looked up): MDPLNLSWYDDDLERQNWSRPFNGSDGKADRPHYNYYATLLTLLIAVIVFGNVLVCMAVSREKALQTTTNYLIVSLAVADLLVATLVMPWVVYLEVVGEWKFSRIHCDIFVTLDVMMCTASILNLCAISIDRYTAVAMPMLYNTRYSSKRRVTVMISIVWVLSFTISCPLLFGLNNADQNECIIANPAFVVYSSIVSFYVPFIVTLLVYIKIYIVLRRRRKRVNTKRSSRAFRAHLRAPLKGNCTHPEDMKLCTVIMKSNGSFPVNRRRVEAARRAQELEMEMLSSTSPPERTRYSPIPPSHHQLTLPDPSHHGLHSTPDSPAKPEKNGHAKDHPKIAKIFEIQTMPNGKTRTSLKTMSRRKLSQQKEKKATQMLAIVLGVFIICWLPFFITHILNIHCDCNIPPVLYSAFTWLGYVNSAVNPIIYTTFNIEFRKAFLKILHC
Summary of the method: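 HEK293 T-REx D2 cells, tet-induced, calcium dye no-wash. Cpd pintool add, 180 s kinetic, then EC80 DA, 180 s kinetic. Ca flux read.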

inhibition, 10.2% (inactive) and 47% (active):
CCc1nn(CCCN2CCN(c3cccc(Cl)c3)CC2)c(=O)n1CCOc1ccccc1

inhibition, inactive:
O=C(COC(=O)c1cc(S(=O)(=O)N2CCOCC2)ccc1Cl)NCCc1ccccc1 -3.61%, Cc1ccccc1C(=O)NCC(c1ccco1)N1CCc2ccccc21 (stereo unspecified) -18.5%, CC(C)NC(=O)NC(=O)CSc1nnc(-c2ccccc2F)n1N 26%, Cc1ccc(S(=O)(=O)N2CCCCC2)cc1NC(=O)c1cccnc1 1.41%, CN1CCN(c2ccc(NC(=O)c3ccc4c(c3)OCCO4)cc2Cl)CC1 -3.57%, O=C(c1cccc(Cl)c1)N1CCN(Cc2ccccc2)CC1 7.63%, COc1ccccc1CNS(=O)(=O)c1cc2c3c(c1)CCC(=O)N3CCC2 -11.8%, CCN(c1ccccc1)S(=O)(=O)c1cccc(C(=O)NCc2ccccc2CN2CCOCC2)c1 -43%, COc1ccc(-c2nn(-c3ccccc3)cc2C(=O)Nc2nc(CC(C)=O)ns2)cc1 13.1%, CC1(C)O[C@@H]2[C@H](O1)[C@@H](CO)O[C@H]2n1c(N2CCCCC2)nc2c(N)ncnc21 15.7%, COc1cc(OC)c(N2CC(C(=O)Nc3cc(Cl)ccc3N3CCOCC3)CC2=O)cc1Cl (stereo unspecified) -13.1%, N/C(=N\OC(=O)/C=C/c1ccccc1)c1ccc(Br)cc1 -2.34%, CCCCN(CCCC)CC(O)Cn1c2ccccc2c(=O)c2ccccc21 (stereo unspecified) 0.545%, CC(C)N(C(=O)Cn1cc(SCC(=O)N2CCCC2)c2ccccc21)C(C)C 13.5%, Cc1ccc(CNC(=O)COc2ccc(S(=O)(=O)NC(C)C)cc2)cc1 6.5%, O=C(CCc1nc2sc3c(c2c(=O)[nH]1)CCCC3)NCC(=O)Nc1ccccc1Br 11%, COc1cccc(NC(=O)CN(C)C(=O)/C=C/c2cn(-c3ccccc3)nc2-c2cccs2)c1 12.4%, COc1ccc(S(=O)(=O)Nc2cc(C)on2)cc1NC(C)=O 15.7%, O=C(CNS(=O)(=O)c1ccc2ccccc2c1)Nc1ccc(F)c(F)c1F 6.19%, COC(=O)c1ccc(NC(=O)C(C)N2C(=O)c3ccccc3C2=O)cc1 (stereo unspecified) 4.17%, Cc1sc2nc(COC(=O)C(NC(=O)c3ccc(Cl)cc3Cl)C(C)C)[nH]c(=O)c2c1C (stereo unspecified) 4.89%, O=C(COC(=O)c1ccccc1SCC(=O)N1CCCC1)Nc1ccccc1OC(F)F -3.18%, O=C(c1ccc(Cl)c(S(=O)(=O)N2CCCCCC2)c1)N1CCN(c2ccc(O)cc2)CC1 4.16%, Cc1ccc(NC(=O)C(C)Sc2nnc(C3CC3)n2C2CC2)cc1S(=O)(=O)N1CCOCC1 (stereo unspecified) 10%, Cc1ccc2nc(SCC(=O)N3CC(C)OC(C)C3)nc(=O)n2c1 (stereo unspecified) -3.68%, O=C(COC(=O)CCCN1C(=O)c2cccc3cccc(c23)C1=O)NC1CCS(=O)(=O)C1 (stereo unspecified) 1.37%, COC(=O)c1ccc(CSc2nnc(N)s2)o1 -17.4%, Cc1ccc(C(C)C)cc1OCCN1CCCC1 -14.6%, O=C(C(NS(=O)(=O)c1cccc2nsnc12)c1ccccc1)N1CCN(c2ccccc2)CC1 (stereo unspecified) 1.2%, CS(=O)(=O)c1ccc(Cl)c(NC(=O)COC(=O)c2ncc(Cl)c(Cl)c2Cl)c1 -16.5%, O=C(Nc1ccc2c(c1)OCCO2)C1CCCC1 3.86%, O=C(Nc1cccc(NC(=O)c2ccccc2[N+](=O)[O-])c1)c1ccccc1Cl 3.86%, COc1ccc(NC(=O)CSc2nc(C)cs2)cc1 7.3%, COc1cccc(CNC(=O)Cc2csc(Nc3nc(=S)[nH]c4ccccc34)n2)c1 -15.6%, Cc1ccc(CN2CCCOCCS2(=O)=O)cc1 -5.42%, CCCSc1nsc(N)n1 -5.55%, O=C(OCC(=O)N1CCc2ccccc21)C1CCCN1S(=O)(=O)c1ccc(Cl)cc1 (stereo unspecified) -11.4%, CN(C)CCN(C(=O)CN1C(=O)c2ccccc2C1=O)c1nc2cc3c(cc2s1)OCCO3 12.4%, O=C(OCC(=O)N1CCOCC1)c1ccc2ccccc2c1 -1.03%, CC(=O)C[C@@H](O)CC(=O)[C@H]1OC(=O)CCCCCCc2ccccc21 3.89%, COc1ccc2c(C)cc(SCC(=O)NCC3CCCO3)nc2c1 (stereo unspecified) 0.454%, COc1ccc(CNC(=O)C(=O)N2CCC3(CC2)OCCN3S(=O)(=O)c2ccc(C)cc2)cc1 -3.99%, CCc1sc(C(=O)N2CCN(CC(=O)Nc3cccc(F)c3)CC2)cc1C 22.4%, CCOC(=O)CNC(=O)CSc1nnc(-c2cccc(OC)c2)n1CC -19.1%, CCn1nc(C)c(CN2CCN(Cc3ccc(OC)c(C)c3C)C(CCO)C2)c1C (stereo unspecified) -7.65%, Nn1c(SCC(=O)NC2CCCC2)nnc1-c1ccccc1F -13.5%, CCc1ccc(OCC(O)CN2CCN(CCO)CC2)cc1 (stereo unspecified) -7.21%, CC1CCCC(NC(=O)c2cc(-c3ccncc3)nc3ccccc23)C1C (stereo unspecified) -1.15%, CCCCN(C(=O)c1ccc2ccccc2c1)c1c(N)n(CCCC)c(=O)[nH]c1=O -22.6%, O=C(O)Cc1sc(-c2ccccc2)nc1-c1cccs1 3.67%, CC(Sc1nnc(C2CC2)n1C1CC1)C(=O)Nc1ccc(C(N)=O)cc1 (stereo unspecified) -13.1%, COc1cccc(C(=O)OCC(=O)c2[nH]c(C)c(C(C)=O)c2C)c1 8.22%, O=C(CSc1nc(C2CC2)nc2ccccc12)Nc1cccc(O)c1 6.46%, CCCCN(C(=O)C1=NN(c2cc(C)ccc2C)C(=O)CC1)c1c(N)n(CCC)c(=O)[nH]c1=O -7.61%, CCN1CCN(C(c2cccnc2)c2cc(Cl)c3cccnc3c2O)CC1 (stereo unspecified) 2.31%, COc1ccc(C(=O)Oc2ccc(-c3nnco3)cc2)cc1S(=O)(=O)N1CCOCC1 14.7%, Cc1ccc(C(=O)NNC(=O)c2ccc3c(c2)OCCO3)cc1 20.3%, CNS(=O)(=O)c1cccc(C(=O)OCCCC(=O)c2ccccc2)c1 -4.56%, CCOc1ccc(CCNC(=O)CN2C(=O)NC3(CCc4ccccc43)C2=O)cc1OCC (stereo unspecified) 1.52%, Cc1ccc(S(=O)(=O)NCCNC(C)c2ccc(Br)cc2)cc1 (stereo unspecified) -7.75%, CC(Sc1nnc(-c2cccs2)n1C1CC1)C(=O)NCC1CCCO1 (stereo unspecified) 13.5%, CCOc1ccc(NC(=O)Nc2cc(C)on2)cc1 -12.8%, CCOC(=O)C1=C(C)NC2=C(C(=O)CC(C)(C)C2)C1c1ccsc1 (stereo unspecified) -9.11%, Cc1cccc(CN2CCC(CNC(=O)Nc3ccc(F)c(Cl)c3)CC2)c1 -7.23%, Cc1cc(NC(=O)COc2ccc([N+](=O)[O-])cc2)no1 -5.38%, C/C(=N/NC(=O)c1ccc(NC(=O)c2ccc(F)cc2)cc1)c1ccccc1 14.8%, CCN(CC(=O)Nc1ccc(OC)cc1)C(=O)c1ccc(=O)n(Cc2ccccc2)n1 7.28%, CCn1c(SCC(=O)NNC(=O)c2ccc(OC)cc2)nnc1C(C)C -19.3%, COc1ccc(-c2sc3ccc(OC)cc3c2C#Cc2ccccn2)cc1 -2.01%, N#CCc1ccc(OC(=O)c2cccnc2)cc1 0.882%, Cc1ccc(OCC(=O)Nc2ccccc2C(=O)NC2CC2)cc1 -3.15%, Clc1nc(NC2CCCC2)nc(N2CCOCC2)n1 -9.32%, Cc1ccc(C)c(C(=O)COC(=O)Cn2[nH]c(=O)c3ccccc3c2=O)c1 -1.59%

inhibition, active:
COc1ccc(C2CC(=O)Oc3ccc(C(C)(C)C)cc32)cc1 (stereo unspecified) 40.2%, c1ccc(CC2CCN(c3nc4ccccc4n4cnnc34)CC2)cc1 37.6%, CCN1CCN(c2nc(Nc3cccc(F)c3)nc(N)c2[N+](=O)[O-])CC1 73.4%, O=S(=O)(Nc1cccc(-n2cnnn2)c1)c1cnc(Cl)c(Cl)c1 34.6%, CC(C)c1ccc(NC(=O)Cn2ncc3ccccc32)cc1 32.4%, Cc1ccc(NC(=S)N(CCCN2CCC(C)CC2)Cc2ccco2)cc1 34.7%, Cc1ccc(S(=O)(=O)N(CC(O)CN2C(=O)NC(C)(C)C2=O)c2cccc([N+](=O)[O-])c2)cc1 (stereo unspecified) 30.4%, CN(CCC(=O)Nc1cc(S(=O)(=O)N(C)C)ccc1Cl)CC(=O)Nc1ccc(F)cc1 50.6%, CS(=O)(=O)c1ccc2nc(NC(=O)C3CCCCC3)sc2c1 30.6%, CC(C)(C)C(=O)c1cnc(Nc2ccccc2)s1 32.1%, COC(=O)CNc1nc(Cl)nc(N2CCC(C)CC2)n1 35.9%, O=C(Nc1cccc(-c2nnc(-c3ccccc3)o2)c1)C1CCCO1 (stereo unspecified) 63%, Cc1cc(C)nc(NC(=O)C(C)N2C(=O)c3ccccc3C2=O)n1 (stereo unspecified) 35.4%, CCOC(=O)c1c(C)[nH]c(C)c1C(=O)CSc1nc(N)cc(N)n1 49.1%, CC(C)=C(NC(=O)c1ccccc1)C(=O)N/N=C(\C)c1ccccc1O 62.7%, N=C1C(c2nc3ccccc3s2)=C(O)CN1NC(=O)c1ccc([N+](=O)[O-])cc1 42.3%, COc1ccc(NC(=S)Nc2ccccc2Cl)cn1 40.5%
